In all, about 190,000 compounds went through this assay and about 1,300 (0.68%) were called active. No stated cut-off is given here; in the data, active means inhibition above about 50%; inactive means the rest. Many of the other results were omitted from the sample, so actives are more common in it than they were.
target: Mannose-6-phosphate isomerase (Homo sapiens) (UniProt P34949); experiment: human PMI inhibitors, high substrate, primary screen, biochemical, fluorescence intensity, high mannose 6-phosphate (AID 1220); details: recombinant PMI enzyme, coupled fluorescence intensity; at 20 µM; active compounds read high
Sequence (P34949 whole entry, looked up): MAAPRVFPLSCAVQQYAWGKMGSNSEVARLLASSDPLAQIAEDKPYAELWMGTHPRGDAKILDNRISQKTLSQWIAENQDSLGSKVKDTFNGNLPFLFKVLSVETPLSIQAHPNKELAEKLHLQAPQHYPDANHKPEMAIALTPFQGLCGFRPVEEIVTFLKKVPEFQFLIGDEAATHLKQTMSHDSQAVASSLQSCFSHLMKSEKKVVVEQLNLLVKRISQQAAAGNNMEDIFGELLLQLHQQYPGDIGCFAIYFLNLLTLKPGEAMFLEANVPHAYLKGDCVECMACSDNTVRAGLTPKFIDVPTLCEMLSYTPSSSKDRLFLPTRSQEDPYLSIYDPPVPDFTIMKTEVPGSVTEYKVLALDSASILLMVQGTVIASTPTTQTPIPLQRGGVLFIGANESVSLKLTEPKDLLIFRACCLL

inhibition, active:
CCC(=O)OCCNc1cc(Sc2nccn2C)c2nonc2c1[N+](=O)[O-] 50.8%
COC(=O)c1cccc(NC(=S)N2CCOCC2)c1 52.1%
Cc1c(C(=O)Oc2cccc3cccnc23)oc2ccccc12 50%
O=C(O)Cc1c[nH]c2cccc(O)c12 51.5%
O=C(/C=C/c1c[nH]c2ccccc12)c1ccccc1 52.5%
Cc1cc(C)nc(SCc2ccc(C(=O)N/N=C/c3cccc(O)c3O)cc2)n1 55%
Cc1ccc(N=Cc2c(O)ccc3ccccc23)cc1F 51.7%
Nc1c(C(=O)Nc2ccccc2F)sc2nc(-c3ccco3)ccc12 59.6%
CCc1ccc(S(=O)(=O)/N=C2/C=C(Sc3ncn[nH]3)C(=O)c3ccccc32)cc1 90.6%
CCOc1cc(NC(=S)NCC2CCCO2)c(OCC)cc1NC(=O)c1ccccc1F (stereo not drawn) 53.9%
Cc1ccc(C=Nc2ccc(N(C)C)cc2)o1 51.8%

inhibition, inactive:
COc1ccc(OCC(=O)N/N=C/c2ccsc2)cc1 17.2%
CC(=O)N1CCc2cc(NC(=O)c3ccc(C)cc3)ccc21 3.7%
Cc1ccc(N(C(=O)C2CCCO2)C2C=CS(=O)(=O)C2)cc1Cl (stereo not drawn) 0.2%
COc1c(C)cccc1C(=O)NC(=S)Nc1ccc2c(c1)Cc1ccccc1-2 8.2%
CCN(CCO)C1CC(=O)N(c2ccccc2C)C1=O (stereo not drawn) -11.3%
CCn1c(C)cc(C=C2C(=O)c3ccccc3C2=O)c1C 20.2%
C=CCC1(O)C(=O)N2C(=C1C(=O)N1CCOCC1)c1ccccc1CC2(C)C (stereo not drawn) -1.7%
Cc1ccc(NC(=O)C(=O)NCCN2CCN(C(=S)Nc3ccccc3)CC2)cc1 -0.2%
Cc1ccccc1Cc1ccc(Cl)nn1 -8.8%
CC(=O)c1cccc(NC(=O)c2ccco2)c1 2.7%
CCN(CC)c1ccc(/C=N/NC(=S)NC)c(O)c1 21.9%
CCOC(=O)c1c(C)c(C(=O)NCc2cccnc2)c(C)n1C -0.6%
CC(C)C(O)(C#CCN1CCCCC1)C(C)C 2.1%
O=C(O)Cc1cn(Cc2ccc(F)cc2)c2ccccc12 -9.7%
Cc1cc(NC(=O)CSc2nnc(C3CC3)n2-c2ccccc2)no1 -7.9%
O=C(Nc1ccc(F)cc1)Nc1ccc(N2CCOCC2)c2nonc12 38%
CCS(=O)c1ccccc1C(=O)O (stereo not drawn) 9.5%
Cc1onc(-c2ccccc2Cl)c1C(=O)N1CCOC12CCCCC2 -6.1%
CCn1c(SCC(=O)NCc2ccccc2)nc2c(c1=O)SC(C)C2 (stereo not drawn) 2.5%
CCCC(=O)Nc1ccc(C(N)=O)cc1 5.2%
O=C(CCCN1C(=O)/C(=C\c2ccco2)SC1=S)Nc1ccc2ccccc2c1 -8.1%
CCCCC1(Cc2ccc(OC)c([N+](=O)[O-])c2)C(=O)N(c2ccccc2)N(c2ccccc2)C1=O 11%
CC(C)(C)c1nnc(N/N=C/c2ccccc2O)n(N)c1=O -27.3%
Cc1nc2sc(C(c3ccccc3)N3CCOCC3)c(O)n2n1 (stereo not drawn) 3.4%
Cc1c(Nc2cc(N3CCCC(C)C3)c3nonc3c2[N+](=O)[O-])c(=O)n(-c2ccccc2)n1C (stereo not drawn) 44.3%
CCOc1cc(N2CCOCC2)c(OCC)cc1NC(=O)C(C)(C)C 27.9%
NC(=O)COC(=O)c1cccc(NS(=O)(=O)/C=C/c2ccccc2)c1 4.6%
CCc1nc(N2CCOCC2)c(C#N)c2c1CCCC2 4.2%
O=C(c1ccccc1[N+](=O)[O-])N1CCCN(C(=O)c2ccccc2[N+](=O)[O-])CC1 -6.8%
CCOc1ccccc1OCCNC1CCCC1 -5%
CC1CCN(c2c(NCC3CCC(C(=O)NCCc4ccccc4)CC3)c(=O)c2=O)CC1 (stereo not drawn) 1.2%
CC(=O)N1CCC(N(CCCOC(C)C)C(=O)Nc2ccc(C)c(C)c2)CC1 0.4%
COC(=O)CSc1cc(C)nc2ccc(OC)cc12 7.7%
O=C(N/N=C\c1ccc(-c2ccc([N+](=O)[O-])cc2)o1)C1COc2ccccc2O1 (stereo not drawn) -8.4%
COc1cc2c(cc1O)CC[n+]1cc3c(OC)c(OC)ccc3cc1-2 39.9%
Cc1onc(-c2c(F)cccc2Cl)c1C(=O)OCC(=O)Nc1c(C)n(C)n(-c2ccccc2)c1=O -18.7%
CC(C)(C)C1=CC(=Nc2ccccc2N)C=C(C(C)(C)C)C1=O -7.5%
CCCCC(=O)Nc1ccc(NC(=S)NC(=O)c2cccs2)cc1OC 14.4%
CCOC(=O)C1CCN(C(C)=C2C(=O)c3ccccc3C2=O)CC1 -9.2%
N#CC1=C(N)N(c2ccccc2)C2=C(C(=O)CCC2)C1c1ccsc1 (stereo not drawn) 27.6%
COc1ccc(NC(=O)CC2C(=O)N(CCc3ccccc3)C(=S)N2Cc2cccnc2)cc1 (stereo not drawn) -8.8%
c1ccc(N2CCN(c3cnc4ccccc4n3)CC2)cc1 5%
CN(Cc1ccccc1)CC(O)COc1ccc(CNCCc2ccncc2)cc1 (stereo not drawn) -5.6%
O=C(O)COc1ccccc1C(Nc1cccnc1)c1cc(Cl)c2cccnc2c1O (stereo not drawn) 32%
CCOC(=O)c1nc(N)c(=O)n(-c2ccc(C)cc2)n1 -8.9%
Cc1cc(C)nc(N/N=C/c2cc3c(cc2[N+](=O)[O-])OCO3)n1 1.3%
CN(C)c1ccc(N/C=C/C(=O)C(C)(C)C)cc1 12.9%
Cc1cc(C)nc(N(C#N)S(=O)(=O)c2ccc(Br)cc2)n1 -3.3%
COc1ccc(Nc2nc(C)c(-c3ccccc3)s2)cc1 6.2%
Cc1ccc(-c2csc(NC(=O)CSc3ncn(-c4ccccc4)n3)n2)cc1 0%
O=S1(=O)NC(=NCCc2ccccn2)c2ccccc21 -6.8%
COc1ccccc1/C=N/NC(=O)c1ccccc1Cl 2.7%
COCCCn1[nH]c2c3c(ccc2c1=O)C(=O)c1ccccc1C3=O 14.1%
O=C(CN1C(=O)C2C3C=CC(C4CC34)C2C1=O)NCc1ccco1 (stereo not drawn) 13%
CCN1/C(=C/c2ccc3cc(C)ccc3[n+]2CC)Sc2cc(C)ccc21 15%
O=[N+]([O-])c1cc(CN2CCN(c3ccccc3)CC2)c(O)c2ncccc12 35.7%
Cc1cccc(N=Cc2[nH]c3ccc(Br)c(Cl)c3c2O)c1 -1.9%
